This passage reports outcome and AC50 results from PubChem BioAssay (EPA / NIEHS).

Results filed as inconclusive are left out. Calls of active or inactive are those of the source. The calls were made as follows: active = hit-call score of the fitted dose curve at least 0.9, where 1 is the maximum; inconclusive = response in the unintended direction; inactive = score below 0.9.

Test [1] concerns the target sheep Cyclooxygenase-1 (Cox1), PTGS1 (gene 443551) (UniProt P05979). As to the kind of experiment: NVS_ENZ_oCOX1: NovaScreen (NVS) Enzymatic Assay for sheep Cyclooxygenase-1 (Cox1) (AID 2283239).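 Also: actives reduce cyclooxygenase activity so potencies are for inhibitors.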 The essentials: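 Absorbance read-out of cyclooxygenase activity in a cell-free preparation from sheep seminal vesicles, taken 0.66 hour after dosing. Initial testing was in duplicate at 25 uM, and confirmatory testing was run in concentration series.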

Test [2] deals with human Vascular Endothelial Growth Factor Receptor 3 (VEGFR3), FLT4 (gene 2324) (UniProt P35916). As to the kind of experiment: NVS_ENZ_hVEGFR3: NovaScreen (NVS) Enzymatic Assay for human Vascular Endothelial Growth Factor Receptor 3 (VEGFR3) (AID 2283229). On the procedure:
NVS_ENZ_hVEGFR3 is a biochemical, single-readout assay that uses extracted gene-proteins in a cell-free assay. Measurements were taken 1 hour after chemical dosing in a 96-well plate.NVS_ENZ_hVEGFR3 is one of one assay component(s) measured or calculated from the NVS_ENZ_hVEGFR3 assay. It is designed to make measurements of enzyme activity, a form of enzyme reporter, as detected with fluorescence intensity signals by Fluorescence and electrophoretic mobility shift technology.Data from the assay component NVS_ENZ_hVEGFR3 was analyzed into 1 assay endpoint. This assay endpoint, NVS_ENZ_hVEGFR3, was analyzed in the positive analysis fitting direction relative to DMSO as the negative control and baseline of activity. Using a type of enzyme reporter, loss-of-signal activity can be used to understand changes in the enzymatic activity as they relate to the gene FLT4. Furthermore, this assay endpoint can be referred to as a primary readout, because this assay has produced multiple assay endpoints where this one serves a enzymatic activity function. To generalize the intended target to other relatable targets, this assay endpoint is annotated to the kinase intended target family, where the subfamily is receptor tyrosine kinase. […]

Test [3] concerns the target rat Constitutive Nitric Oxide Synthase (CNOS), Nos1 (gene 24598) (UniProt P29476). As to the kind of experiment: NVS_ENZ_rCNOS: NovaScreen (NVS) Enzymatic Assay for rat Constitutive Nitric Oxide Synthase (CNOS) (AID 2283236). The gist of the method:
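Single 25 uM duplicate screen, then concentration series to 50 uM for chemicals meeting threshold. Rat brain membrane-derived CNOS activity detected radiometrically by filtration and scintillation counting, 1 h after compound addition; DMSO as baseline.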

In test [4] the target is sheep Cyclooxygenase-2 (Cox2), PTGS2 (gene 443460) (UniProt P79208). As to the kind of experiment: NVS_ENZ_oCOX2: NovaScreen (NVS) Enzymatic Assay for sheep Cyclooxygenase-2 (Cox2) (AID 2283231). The gist of the method:
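Enzyme extracted from ovine placenta tested cell-free; activity read colorimetrically by absorbance 0.66 hour after dosing. Primary screen in duplicate at 25 uM; hits rerun as concentration series to 50 uM, loss of signal versus DMSO baseline.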

Test [5] has as its system bovine Angiotensin II Receptor Type 2 (AT2), gene 407157. As to the kind of experiment: NVS_GPCR_bAT2: NovaScreen (NVS) G Protein-Coupled Receptor Assay for bovine Angiotensin II Receptor Type 2 (AT2) (AID 2283240). The essentials:
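Radioligand displacement on bovine cerebellar membranes, 1 hour incubation, filter-based scintillation counting; loss of signal vs DMSO. Duplicate single-point screen at 25 uM, then concentration-response to 50 uM maximum.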

Test [6] deals with human Vascular Endothelial Growth Factor Receptor 2 (VEGFR2), KDR (gene 3791) (UniProt P35968). Nature of the test: NVS_ENZ_hVEGFR2: NovaScreen (NVS) Enzymatic Assay for human Vascular Endothelial Growth Factor Receptor 2 (VEGFR2) (AID 2283230). The protocol:
NVS_ENZ_hVEGFR2 is a biochemical, single-readout assay that uses extracted gene-proteins in a cell-free assay. Measurements were taken 1 hour after chemical dosing in a 384-well plate.NVS_ENZ_hVEGFR2 is one of one assay component(s) measured or calculated from the NVS_ENZ_hVEGFR2 assay. It is designed to make measurements of enzyme activity, a form of enzyme reporter, as detected with fluorescence intensity signals by Fluorescence and electrophoretic mobility shift technology.Data from the assay component NVS_ENZ_hVEGFR2 was analyzed into 1 assay endpoint. This assay endpoint, NVS_ENZ_hVEGFR2, was analyzed in the positive analysis fitting direction relative to DMSO as the negative control and baseline of activity. Using a type of enzyme reporter, loss-of-signal activity can be used to understand changes in the enzymatic activity as they relate to the gene KDR. Furthermore, this assay endpoint can be referred to as a primary readout, because this assay has produced multiple assay endpoints where this one serves a enzymatic activity function. To generalize the intended target to other relatable targets, this assay endpoint is annotated to the kinase intended target family, where the subfamily is receptor tyrosine kinase.
Binding assays used specific radioligands (tritiated, iodinated) with non-radioactive competitive displacement ligands in agonist or antagonist protocols (as indicated) and various reference compounds and inhibitors to titrate specific binding to receptors and transporters. Most enzyme assays (CYPs, kinases, phosphatases, proteases, HDACs) used recombinant protein and specific substrates (fluorescence mostly, some colorimetric and radioactive) and inhibitors, followed by a biochemical separation of substrate and product. All assays for the biochemical HTS were initially run in duplicate at a single concentration (10 uM for CYP450 assays and 25 uM for all others). Assay-chemical combinations meeting a pre-defined threshold (e.g., 30% inhibition and other criteria defined below) were then run in singleton concentration-response format with maximum concentration of 20 uM for CYPs and 50 uM for all others. Each assay was run with positive and negative controls, and concurrent controls on every plate. The follow-up (secondary) screen tested active chemical-pairs in concentration series, as well as a few additional assays not tested in the primary screen, some selected negative inactives, and several cases re-run in the concentration series for confirmatory purposes.

The target of test [7] is rat Catechol-O-Methyl Transferase (COMT), Comt (gene 24267) (UniProt P22734). As to the kind of experiment: NVS_ENZ_rCOMT: NovaScreen (NVS) Enzymatic Assay for rat Catechol-O-Methyl Transferase (COMT) (AID 2283235). The gist of the method:
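Rat dorsal striatum extract served as COMT source; product quantified by HPLC/spectrophotometry, read at 0 h after dosing. Primary single-concentration screen at 25 uM, followed by concentration series to a 50 uM maximum.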

The target of test [8] is human Tropomyosin Receptor Kinase A (TRKA), NTRK1 (gene 4914) (UniProt P04629). Nature of the test: NVS_ENZ_hTrkA: NovaScreen (NVS) Enzymatic Assay for human Tropomyosin Receptor Kinase A (TRKA) (AID 2283224). The gist of the method: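 Compounds were screened at 25 uM in duplicate, then concentration series to a 50 uM top for those meeting threshold (e.g. 30% inhibition). Enzyme was recombinant human TrkA, incubated 1 h. Product formation was quantified by fluorescence after mobility-shift separation.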

The target of test [9] is bovine Dopamine Receptor (DR), Non-selective Binding, DRD1 (gene 281125) (UniProt Q95136). Nature of the test: NVS_GPCR_bDR_NonSelective: NovaScreen (NVS) G Protein-Coupled Receptor Assay for bovine Dopamine Receptor (DR), Non-selective Binding (AID 2283241). The gist of the method:
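Filter-based radioligand binding with bovine striatal membrane, incubated 1 h; DMSO as negative baseline. Initial duplicate single-point test at 25 uM preceded concentration series for actives.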

Test [10] addresses human Vascular Endothelial Growth Factor Receptor 1 (VEGFR1), FLT1 (gene 2321) (UniProt P17948). As to the kind of experiment: NVS_ENZ_hVEGFR1: NovaScreen (NVS) Enzymatic Assay for human Vascular Endothelial Growth Factor Receptor 1 (VEGFR1) (AID 2283226). The essentials:
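Kinase activity of recombinant human VEGFR1 was read by fluorescence after electrophoretic separation of product from substrate, 1 h post-dosing; initial duplicate single-point testing at 25 uM, followed by concentration-series follow-up, with DMSO as baseline.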

Sequence of sheep Cyclooxygenase-2 (Cox2), PTGS2 (gene 443460) (P79208 whole entry, looked up): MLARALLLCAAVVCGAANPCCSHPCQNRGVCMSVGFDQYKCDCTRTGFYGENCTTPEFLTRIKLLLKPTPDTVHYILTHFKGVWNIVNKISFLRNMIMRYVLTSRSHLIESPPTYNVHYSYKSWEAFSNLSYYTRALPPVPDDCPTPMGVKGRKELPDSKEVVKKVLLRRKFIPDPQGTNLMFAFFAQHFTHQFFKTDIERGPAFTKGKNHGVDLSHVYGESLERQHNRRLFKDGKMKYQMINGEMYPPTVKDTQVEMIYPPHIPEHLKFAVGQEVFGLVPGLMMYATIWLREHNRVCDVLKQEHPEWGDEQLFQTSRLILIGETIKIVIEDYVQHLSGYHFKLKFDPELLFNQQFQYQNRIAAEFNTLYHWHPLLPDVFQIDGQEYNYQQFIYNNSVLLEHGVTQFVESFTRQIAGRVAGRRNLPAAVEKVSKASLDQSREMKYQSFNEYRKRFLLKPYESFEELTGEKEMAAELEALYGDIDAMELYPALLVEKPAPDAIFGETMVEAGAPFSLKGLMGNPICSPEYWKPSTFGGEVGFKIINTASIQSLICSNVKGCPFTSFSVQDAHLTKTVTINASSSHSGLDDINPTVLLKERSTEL
Sequence of human Vascular Endothelial Growth Factor Receptor 1 (VEGFR1), FLT1 (gene 2321) (P17948 whole entry, looked up): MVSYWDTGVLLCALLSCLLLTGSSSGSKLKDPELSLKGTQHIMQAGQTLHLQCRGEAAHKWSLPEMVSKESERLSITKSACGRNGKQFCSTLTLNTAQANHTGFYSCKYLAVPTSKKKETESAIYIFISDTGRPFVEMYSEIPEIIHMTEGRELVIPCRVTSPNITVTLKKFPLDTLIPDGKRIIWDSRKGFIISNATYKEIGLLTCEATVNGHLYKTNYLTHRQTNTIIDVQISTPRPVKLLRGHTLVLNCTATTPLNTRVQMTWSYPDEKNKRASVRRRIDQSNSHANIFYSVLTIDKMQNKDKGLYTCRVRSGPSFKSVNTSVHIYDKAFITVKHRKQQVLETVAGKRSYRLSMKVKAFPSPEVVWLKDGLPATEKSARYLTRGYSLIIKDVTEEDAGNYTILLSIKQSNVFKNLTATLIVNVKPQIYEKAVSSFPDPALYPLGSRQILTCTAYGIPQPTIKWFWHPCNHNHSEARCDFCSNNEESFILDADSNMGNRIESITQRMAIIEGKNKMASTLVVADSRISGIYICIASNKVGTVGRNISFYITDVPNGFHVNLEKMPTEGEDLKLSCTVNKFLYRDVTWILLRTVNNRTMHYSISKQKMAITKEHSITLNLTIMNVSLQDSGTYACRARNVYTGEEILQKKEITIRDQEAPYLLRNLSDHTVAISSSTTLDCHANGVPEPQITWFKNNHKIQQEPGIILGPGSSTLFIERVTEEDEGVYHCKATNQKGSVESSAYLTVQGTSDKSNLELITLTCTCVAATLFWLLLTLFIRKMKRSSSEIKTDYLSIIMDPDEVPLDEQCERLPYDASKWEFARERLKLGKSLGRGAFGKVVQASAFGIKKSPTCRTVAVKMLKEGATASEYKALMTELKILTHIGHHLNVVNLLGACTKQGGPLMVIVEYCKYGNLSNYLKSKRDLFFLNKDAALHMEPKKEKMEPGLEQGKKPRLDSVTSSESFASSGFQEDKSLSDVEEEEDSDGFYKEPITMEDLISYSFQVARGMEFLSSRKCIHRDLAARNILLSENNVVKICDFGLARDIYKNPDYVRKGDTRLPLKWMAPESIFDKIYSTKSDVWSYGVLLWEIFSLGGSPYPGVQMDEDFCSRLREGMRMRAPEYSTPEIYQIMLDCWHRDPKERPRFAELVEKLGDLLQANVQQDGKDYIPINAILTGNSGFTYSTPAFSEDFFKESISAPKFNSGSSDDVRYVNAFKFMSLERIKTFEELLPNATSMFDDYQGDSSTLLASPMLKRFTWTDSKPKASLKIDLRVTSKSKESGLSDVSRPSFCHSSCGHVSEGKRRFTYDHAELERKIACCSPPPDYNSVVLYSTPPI
Sequence of rat Catechol-O-Methyl Transferase (COMT), Comt (gene 24267) (P22734 whole entry, looked up): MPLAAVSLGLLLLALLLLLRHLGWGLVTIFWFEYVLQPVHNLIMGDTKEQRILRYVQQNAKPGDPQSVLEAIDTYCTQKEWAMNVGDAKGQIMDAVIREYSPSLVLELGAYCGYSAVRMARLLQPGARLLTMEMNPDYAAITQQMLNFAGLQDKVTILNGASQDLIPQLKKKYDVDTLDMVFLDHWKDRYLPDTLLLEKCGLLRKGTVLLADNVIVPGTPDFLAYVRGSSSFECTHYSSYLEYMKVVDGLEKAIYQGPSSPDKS
Sequence of bovine Dopamine Receptor (DR), Non-selective Binding, DRD1 (gene 281125) (Q95136 whole entry, looked up): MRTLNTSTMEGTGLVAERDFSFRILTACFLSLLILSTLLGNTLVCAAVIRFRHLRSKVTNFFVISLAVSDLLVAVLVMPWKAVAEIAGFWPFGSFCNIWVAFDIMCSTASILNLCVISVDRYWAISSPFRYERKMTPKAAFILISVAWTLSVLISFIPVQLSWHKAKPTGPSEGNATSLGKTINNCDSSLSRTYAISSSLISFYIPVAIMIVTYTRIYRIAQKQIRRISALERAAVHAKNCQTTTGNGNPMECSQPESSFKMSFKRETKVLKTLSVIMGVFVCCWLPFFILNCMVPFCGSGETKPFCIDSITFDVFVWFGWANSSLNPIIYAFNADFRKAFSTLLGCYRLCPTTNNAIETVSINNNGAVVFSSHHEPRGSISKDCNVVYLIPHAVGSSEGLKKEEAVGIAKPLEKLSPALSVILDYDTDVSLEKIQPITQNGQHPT
Sequence of human Vascular Endothelial Growth Factor Receptor 2 (VEGFR2), KDR (gene 3791) (P35968 whole entry, looked up): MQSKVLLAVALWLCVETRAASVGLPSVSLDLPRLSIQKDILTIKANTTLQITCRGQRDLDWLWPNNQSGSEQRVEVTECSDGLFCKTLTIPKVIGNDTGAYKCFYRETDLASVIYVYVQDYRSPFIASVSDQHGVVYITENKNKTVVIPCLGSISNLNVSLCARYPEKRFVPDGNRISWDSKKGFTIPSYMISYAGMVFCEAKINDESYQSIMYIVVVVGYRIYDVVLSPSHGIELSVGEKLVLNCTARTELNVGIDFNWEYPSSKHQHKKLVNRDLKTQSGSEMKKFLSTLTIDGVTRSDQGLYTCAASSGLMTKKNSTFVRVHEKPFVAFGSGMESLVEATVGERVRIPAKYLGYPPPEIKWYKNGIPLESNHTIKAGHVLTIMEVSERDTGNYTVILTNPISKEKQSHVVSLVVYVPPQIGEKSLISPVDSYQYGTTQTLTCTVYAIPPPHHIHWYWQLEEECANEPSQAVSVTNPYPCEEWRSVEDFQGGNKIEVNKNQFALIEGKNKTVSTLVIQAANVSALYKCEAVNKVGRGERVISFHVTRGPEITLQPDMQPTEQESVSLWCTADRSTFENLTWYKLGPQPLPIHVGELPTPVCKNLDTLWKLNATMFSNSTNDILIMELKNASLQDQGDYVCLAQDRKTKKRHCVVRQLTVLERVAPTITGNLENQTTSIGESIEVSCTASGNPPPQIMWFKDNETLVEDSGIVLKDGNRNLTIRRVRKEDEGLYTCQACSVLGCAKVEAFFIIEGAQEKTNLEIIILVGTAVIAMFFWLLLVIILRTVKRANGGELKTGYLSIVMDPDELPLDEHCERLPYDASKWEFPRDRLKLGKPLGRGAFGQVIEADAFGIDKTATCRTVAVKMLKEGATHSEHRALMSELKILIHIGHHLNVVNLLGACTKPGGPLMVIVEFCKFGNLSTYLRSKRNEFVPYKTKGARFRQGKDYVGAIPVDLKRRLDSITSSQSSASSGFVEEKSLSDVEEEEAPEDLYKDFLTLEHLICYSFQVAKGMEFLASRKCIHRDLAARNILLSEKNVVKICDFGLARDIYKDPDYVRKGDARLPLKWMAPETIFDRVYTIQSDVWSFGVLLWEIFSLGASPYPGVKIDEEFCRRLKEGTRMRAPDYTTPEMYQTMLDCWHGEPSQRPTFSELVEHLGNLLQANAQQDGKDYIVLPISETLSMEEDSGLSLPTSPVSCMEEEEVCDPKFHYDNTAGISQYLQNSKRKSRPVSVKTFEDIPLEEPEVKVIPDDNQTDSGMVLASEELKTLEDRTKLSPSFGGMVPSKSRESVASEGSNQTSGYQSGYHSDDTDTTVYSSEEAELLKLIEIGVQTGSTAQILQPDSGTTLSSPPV
Sequence of sheep Cyclooxygenase-1 (Cox1), PTGS1 (gene 443551) (P05979 whole entry, looked up): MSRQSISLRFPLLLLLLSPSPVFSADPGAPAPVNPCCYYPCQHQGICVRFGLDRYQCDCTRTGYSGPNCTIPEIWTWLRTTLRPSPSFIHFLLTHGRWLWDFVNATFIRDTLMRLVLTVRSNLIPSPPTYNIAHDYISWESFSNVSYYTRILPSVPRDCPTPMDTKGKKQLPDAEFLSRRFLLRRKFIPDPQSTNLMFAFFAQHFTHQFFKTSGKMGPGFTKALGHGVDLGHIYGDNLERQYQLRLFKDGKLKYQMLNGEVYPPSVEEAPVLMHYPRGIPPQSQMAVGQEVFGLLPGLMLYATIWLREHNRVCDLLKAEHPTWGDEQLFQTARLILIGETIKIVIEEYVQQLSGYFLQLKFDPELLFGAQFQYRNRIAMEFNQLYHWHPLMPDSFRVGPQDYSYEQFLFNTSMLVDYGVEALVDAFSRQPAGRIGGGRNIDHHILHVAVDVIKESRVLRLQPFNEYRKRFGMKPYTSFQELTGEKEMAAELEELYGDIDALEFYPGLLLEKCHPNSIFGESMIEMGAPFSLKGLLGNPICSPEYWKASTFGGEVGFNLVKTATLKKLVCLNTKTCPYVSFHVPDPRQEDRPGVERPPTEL

As to `O=[Si]=O`, the outcome in [1] was inactive.

One may read the AC50 as the concentration giving half of the maximal activity seen. As to `COC(=O)[C@H]1[C@H]2C[C@@H]3c4[nH]c5cc(OC)ccc5c4CCN3C[C@H]2C[C@@H](OC(=O)c2cc(OC)c(OC)c(OC)c2)[C@@H]1OC`, the AC50 in test [1] was 19.5 µM (active).

For the compound `O=C(O)c1[nH]n(-c2ccc(S(=O)(=O)O)cc2)c(=O)c1N=Nc1ccc(S(=O)(=O)O)cc1`, the compound was classed as inactive in [2]. In addition, in test [3], the half-maximal activity concentration (AC50) is 9.33 µM (active).

With `COc1ccc(C(=O)Nc2nc3ccccc3c(NCc3ccccc3)c2C#N)cc1`, the half-maximal activity concentration (AC50) in test [4] is 13.7 µM (active).

With `O=C(NS(=O)(=O)/C=C/c1cccs1)c1ccc(F)cc1Br`, the half-maximal activity concentration (AC50) in test [5] was 14.5 µM (active).

Turning to `C#CC(O)C(CC)CCCC` (centres undefined), the call in [1] was inactive.

On to `Cc1occc(=O)c1O`, for which the compound was called inactive in test [6]. Moreover, in test [4], the AC50 was 17.6 µM (active).

For `Nc1nc(=S)c2[nH]cnc2[nH]1`, the AC50 in test [1] is 2.25 µM (active).

`CC(=O)S[C@H](C(=O)N[C@H]1Cc2ccccc2[C@H]2CCC[C@@H](C(=O)O)N2C1=O)C(C)C`: the outcome in test [3] and in test [1] was inactive.

On to `O=C1c2c(O)cccc2Cc2cccc(O)c21`, for which the half-maximal activity concentration (AC50) in test [4] was 6.81 µM (active); in test [7], 12.1 µM (active); in test [3], 5.47 µM (active); in test [1], 3.2 µM (active).

As to `CC(=O)OCC(COC(C)=O)OC(C)=O`, the compound was classed as inactive in test [7].

With `CSc1ccc(Oc2ccc(S(N)(=O)=O)cc2CN(C)C)cc1C`, the result in test [1] was inactive.

With `O=C(O)CC(O)(CC(=O)O)C(=O)O`, the compound was classed as inactive in test [8].

As for `CCc1nc(N)nc(N)c1-c1ccc(Cl)cc1`, the result in test [4] was inactive.

For `S=c1[nH]c2ccccc2s1`, the concentration at half-maximal activity (AC50) was 9.72 µM (active) in [4], 10.6 µM (active) in test [3] and 8.91 µM (active) in test [1].

Turning to `NC(=Nc1ccccc1)Nc1ccccc1`, the result in [6] and in test [1] was inactive.

On to `Oc1ccccc1O`, for which the result in [4] and in [7] was inactive.

On to `Nc1nc(Cl)nc2c1ncn2[C@H]1C[C@H](O)[C@@H](CO)O1`, for which the AC50 in test [6] is 4.88 µM (active).

Turning to `O=C(N[C@@H](c1ccccc1)[C@@H]1CCCCN1)c1cccc(C(F)(F)F)c1Cl`, the AC50 in test [9] was 25 µM (active).

In the case of `Oc1ccc(O)cc1`, in test [1], the outcome was inactive.

As for `CCCCc1nc2cccnc2n1Cc1ccc(-c2ccccc2-c2nnn[nH]2)cc1`, in test [5], the result was inactive.

As for `CCC(C)N(C)C(=O)c1cc2ccccc2c(-c2ccccc2Cl)n1` (centres undefined), the result in test [3] was inactive.

Regarding `CN(C)C(=O)NC1(c2ccccc2)CCN(CCC[C@]2(c3ccc(Cl)c(Cl)c3)CCCN(C(=O)c3ccccc3)C2)CC1`, the compound was called inactive in [6]. Besides, the concentration at half-maximal activity (AC50) in [4] was 4.73 µM (active); in [9] it was 1.3 µM (active).

For the compound `CCCCC(CC)COC(=O)CCCCCCCC(=O)OCC(CC)CCCC` (centres undefined), the compound was called inactive in test [6].

Consider `COc1ccc(OC(F)(F)F)cc1CN[C@H]1CCCN[C@H]1c1ccccc1`, for which the compound was called inactive in test [10] and in test [6]. Besides, the concentration at half-maximal activity (AC50) in test [1] was 11.6 µM (active); in [9], 8.68 µM (active).

Regarding `CN(C)C(=O)NC1(c2ccccc2)CCN(CC[C@@]2(c3ccc(F)c(F)c3)CN(C(=O)c3ccccc3)CCO2)CC1`, the result in test [10] and in test [6] was inactive. The AC50 in test [9] was 6.51 µM (active).

Regarding `CCCCCCCCCCCCCCOS(=O)(=O)O`, in test [6], the AC50 is 30.2 µM (active).

Regarding `C/C=C/c1ccc(OC)cc1`, the compound was classed as inactive in test [4].

For the compound `Cn1cnc2c1c(=O)[nH]c(=O)n2C`, the result in [1] was inactive.

Take `CCCCCCCCCCCCCCCCO`: the half-maximal activity concentration (AC50) in test [2] is 46.6 µM (active).

For the compound `CCc1cc(C2=C(C(=O)O)N(c3ccccc3C(F)(F)F)S(=O)(=O)c3ccccc32)cc2c1OCO2`, the half-maximal activity concentration (AC50) in [4] is 19.2 µM (active); in test [5], 25 µM (active).

In the case of `CCN(CC)CCOc1ccc(C(=C(Cl)c2ccccc2)c2ccccc2)cc1`, the compound was called inactive in test [8]. In addition, the concentration at half-maximal activity (AC50) in test [1] was 4.39 µM (active); in test [9] it was 14.2 µM (active).

Consider `O=NO`, for which the call in [4] was inactive.

Regarding `O=C1NC(=O)C(c2ccccc2)(c2ccccc2)N1`, the result in test [10] was inactive.
